The values that follow come from PubChem BioAssay (NCATS).

Where “and” joins values, the source holds several entries; their conditions need not be identical. Identical values can stand only once. Values without a mark were called inactive. Records with an inconclusive call do not appear. Calls of active or inactive are those of the source. Unless noted, calls follow the shape of the dose curve; as a rule, active = well fitted curve in the direction sought with a large enough effect; inconclusive = small, poorly fitted or top-dose-only effect, or another doubt; inactive = no such curve, though single readings can be large; an effect the other way counts as inactive or inconclusive.

A short description of assay [1]: Cell Viability - Jurkat (AID 426;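 active = dose-dependent loss of cell ATP signal giving a full or clear fitted curve, ranked by lower potency value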; also: potency is read from the fitted curve at half-maximal effect). The following applies: qHTS. Put shortly: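 qHTS, 1536-well; Jurkat E6-1, 5000 cells/well, complete medium; cpd 40 hr, 37 °C; CellTiter-Glo 20 min RT; luminescence. AC50 by Hill fit.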
On the technique in general: qHTS replaces the single test concentration by a dilution series.

A short description of assay [2]: Cell Viability - Hek293 (AID 427;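 active = compounds whose dose-response curve shows a full or clear partial loss of cell viability, called from curve shape rather than a numeric limit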;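 also: potency is read from the fitted curve at half-maximal effect; cells exposed to compound for 40 hours at 37 °C before reading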). As to conditions: qHTS. Put shortly: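 HEK293 cells in complete medium were exposed to compound for 40 hr at 37 °C, then cellular ATP was read by CellTiter-Glo luminescence. Data were normalized to DMSO (basal) and 100 uM tamoxifen (100% inhibition), and AC50 came from Hill fits.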
Assay [3] is described as follows: Cell Viability - NIH 3T3 (AID 541).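 Also: plate controls were DMSO alone for no effect and tamoxifen positive control for full effect; nearly all actives have a fitted effect of over 25% in size.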 As to conditions: NIH 3T3 cell viability, qHTS; activity change, negative = cytotoxicity: at 92.2 µM (top of the series). The gist of the method: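 Luminescent ATP signal (CellTiter-Glo) served as the viability read-out after NIH 3T3 cells were exposed to compounds over a concentration range for 40 hr at 37 °C. Hill-equation modelling of concentration-response data gave AC50.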

Assay [4] can be described thus: Cell Viability - SH-SY5Y (AID 544).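 Also: 0% = DMSO alone and -100% = 100 µM tamoxifen; nearly all actives have a fitted effect of over 55% in size.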 As to conditions: SH-SY5Y neuroblastoma cell viability; viability change, negative = cytotoxic: at 92.2 µM (top of the series). Put shortly: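 Luminescent ATP read-out (CellTiter-Glo) measures loss of viable SH-SY5Y neuroblastoma cells after 40 hr compound exposure at 37 °C. AC50 values derive from standard Hill modelling of qHTS concentration-response data.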

Assay [5] can be described thus: Cellular Toxicity (caspase-3) BJ (AID 658). The following applies: BJ fibroblasts, luminescence; Potency: caspase-3 activation; series mostly up to 91.7 µM. The gist of the method: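 Readout: Caspase-Glo 3/7 luminescence increase in BJ cells after 16 hr treatment at 37 °C. Staurosporine and tamoxifen served as positive controls; AC50 values came from Hill modelling of data normalized to DMSO and 10 uM staurosporine.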

A short description of assay [6]: Cellular Toxicity (caspase-3) MRC-5 (AID 659). The following applies: MRC-5 cells, luminescence, normalized: DMSO 0%, 10 µM staurosporine 100%; series mostly up to 91.7 µM. The gist of the method:
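Concentration-dependent caspase 3/7 activation is measured in human normal lung fibroblasts (MRC-5) following 16-hour treatment. AC50 values come from standard Hill-equation modeling of luminescence normalized to DMSO and 10 uM staurosporine.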

Assay [7] addresses Cytochrome P450 3A4 (Homo sapiens) (UniProt P08684). The experiment in a line: qHTS Assay for Inhibitors and Substrates of Cytochrome P450 3A4 (AID 884). Also: % is scaled to controls: 0 for no effect and ±100 for the full control effect; nearly all actives have a fitted effect of over 50% in size. The following applies: recombinant CYP3A4, Luciferin-PPXE luminescence; series mostly up to 57.1 µM. Put shortly: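 20 nM human CYP3A4 with 25 uM Luciferin-PPXE (at KM) in 200 mM KPO4, preincubated 10 min with compound; NADPH regeneration started a 60 min RT reaction. Luciferin detected by luminescence, normalized to 57 uM ketoconazole as full inhibition.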

Assay [8] concerns the target Glucocorticoid receptor (Homo sapiens) (UniProt P04150). The assay is described as follows: qHTS assay for small molecule agonists of glucocorticoid receptor signaling (AID 588532; active = well fitted curve in the direction sought with a large enough effect in the signal ratio, with a control signal flat; the % refers to the signal ratio;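 also: 100% = dexamethasone at 0.1 µM and 0% = DMSO only wells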). As to conditions: HeLa MMTV-bla, beta-lactamase ratio, agonist, 18 h; hits give high values; percent of dexamethasone control, DMSO zero. The gist of the method: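 Using MMTV-bla HeLa cells in medium with 1% stripped FBS and 25 mM HEPES, compounds were titrated and incubated overnight-length (18 h). Beta-lactamase cleavage of CCF4 was quantified by dual-emission fluorescence.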

The target of assay [9] is Thyroid hormone receptor beta (Homo sapiens) (UniProt P10828). The experiment in a line: qHTS assay for small molecule agonists of thyroid hormone receptor beta signaling (AID 588545; calls by dose curve). As to conditions: TR-UAS-bla GripTite HEK 293, beta-lactamase ratio, agonist mode, 18 h; series mostly up to 76.7 µM. Put shortly:
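Cells (2500/well) were seeded, incubated 4 hrs at 37 C, dosed with a compound series, incubated 18 hrs, loaded with CCF4 dye for 2 hrs at RT, then read for fluorescence. Data were scaled between DMSO (0%) and 10 nM T3 (100%).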

Assay [10] is described as follows: qHTS assay for small molecule agonists of the antioxidant response element (ARE) signaling pathway (AID 651741; active = well fitted activation curve with a large enough effect in the signal ratio; the % refers to the signal ratio; also: potency is read from the fitted curve at half-maximal effect; as to activation: % of control where 0% means no effect). As to conditions: HepG2 ARE-bla reporter, beta-lactamase FRET ratio, 16 h; series mostly up to 96 µM. Put shortly: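 Quantitative HTS in HepG2 cells stably expressing an ARE-beta-lactamase reporter; 16 h compound exposure at 37 C, followed by 2 h room-temperature incubation with LiveBLAzer B/G FRET substrate and fluorescence measurement.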

Assay [11] in a line: qHTS assay for small molecule activators of the p53 signaling pathway (AID 651743; active = well fitted activation curve with a large enough effect in the signal ratio, not every such curve was filed as active; the % refers to the signal ratio; also: % of control where 0% means no effect). The following applies: HCT-116 p53RE-bla, beta-lactamase FRET ratio, 16 h; activation: hits give high values. The gist of the method: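 Read-out is fluorescence intensity from the LiveBLAzer B/G FRET substrate, added for 2 hours at room temperature after HCT-116 p53RE-bla cells had been incubated with compounds for 16 hours at 37 C.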

Assay [12] can be described thus: qHTS assay for small molecule activators of the nuclear factor-kappa B (NF-kB) signaling pathway (AID 651749; active = well fitted activation curve with a large enough effect in the signal ratio; the % refers to the signal ratio; also: % of control where 0% means no effect). As to conditions: NF-kB-bla ME-180 cells, beta-lactamase FRET ratio, 16 h; hits give high values. Put shortly:
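Readout: beta-lactamase reporter driven by an NF-kB response element, detected fluorescently as loss of FRET. Cells were the ME-180 line, treated 16 hr at 37C with pin-transferred compound.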

Assay [13] addresses Nuclear receptor ROR-gamma (Homo sapiens) (UniProt P51449). The assay is described as follows: qHTS assay for small molecule antagonists of the retinoid-related orphan receptor gamma (ROR-gamma) signaling pathway (AID 651802).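 Also: luciferase reporter luminescence driven by ROR response element; % is scaled to controls: 0 for no effect and ±100 for the full control effect; nearly all actives have a fitted effect of over 60% in size.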 The following applies: ROR-gamma antagonist cell reporter assay; series mostly up to 92.2 µM. Put shortly:
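CHO, TET-inducible ROR + RORE-LUC reporter, 1536-well qHTS. Compound pinned, doxycycline added, 16hr 37C/5% CO2. ONE-Glo, 30 min RT, luminescence; signal drop scored as antagonism.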

Assay [14] is described as follows: qHTS assay for small molecule antagonists of the retinoid-related orphan receptor gamma (ROR-gamma) signaling pathway - cell viability counter screen (AID 720652; active = well fitted curve in the direction sought with a large enough effect in the repeat runs; an effect the other way counts as inactive or inconclusive;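 also: compound exposure lasted 16 hr before ATP read; % is scaled to controls: 0 for no effect and ±100 for the full control effect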). The following applies: RORgamma reporter cell line viability counter screen; series mostly up to 92.2 µM. Put shortly: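 Luminescence from CellTiter-Glo after 30 min at room temperature reported cellular ATP as the cytotoxicity measure. Cells were the CHO reporter line with doxycycline-induced ROR-gamma expression, exposed to compound for 16 hr at 37 C.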

Assay [15] can be described thus: qHTS assay for small molecule activators of the human pregnane X receptor (PXR) signaling pathway (AID 720659; call rule not given here; also: 0% is about no effect). As to conditions: DPX-2 HepG2 CYP3A4-luciferase, 24 h; series mostly up to 92.3 µM.
Assay [16] has as its target Voltage-gated inwardly rectifying potassium channel KCNH2 (Homo sapiens) (UniProt Q12809). The experiment in a line: qHTS Assay for Small Molecule Inhibitors of the Human hERG Channel Activity (AID 588834).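 Also: lower thallium flux fluorescence means stronger hERG block; nearly all actives have a fitted effect of over 50% in size.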 Also: potency is read from the fitted curve at half-maximal effect. The following applies: U2OS BacMam hERG, FluxOR thallium flux fluorescence; series mostly up to 92.2 µM. Put shortly: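 Concentration-response qHTS measuring drop in thallium-sensitive dye signal. U2OS cells carrying BacMam hERG; compound exposure ~10 min, then stimulation buffer and 2 min read at 1 sec intervals.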

Assay [17] is described as follows: qHTS assay for small molecule disruptors of the mitochondrial membrane potential - 1 hr assay (AID 651754; calls by dose curve; also: % is scaled to controls: 0 for no effect and ±100 for the full control effect; nearly all actives have a fitted effect of over 35% in size). As to conditions: series mostly up to 92.2 µM. Put shortly:
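HepG2, 2,000 cells/well, overnight attachment; cpd or DMSO 1 hr, 37C/5% CO2; Mito-MPS dye 30 min, 37C; fluorescence monomer (490/535) and aggregate (540/590).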

Assay [18] concerns the target Tumor necrosis factor (Homo sapiens) (UniProt P01375). The assay is described as follows: qHTS assay to identify small molecules that stimulate Tumor Necrosis Factor-alpha (TNF-alpha) secretion (AID 651757; active = well fitted curve in the direction sought with a large enough effect in the signal ratio; the % refers to the signal ratio; also: 0% is about no effect). The following applies: Human cells, HTRF 665/615 ratio; series mostly up to 92.2 µM. Put shortly: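 Read-out is HTRF, a TR-FRET sandwich of cryptate- and XL665-labeled anti-TNF-alpha antibodies detecting cytokine secreted by THP-1 cells. Cells had been incubated with test compounds at 37 C for 17 hrs beforehand.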

Assay [19] concerns the target Vitamin D3 receptor (Homo sapiens) (UniProt P11473). The assay is described as follows: qHTS assay for small molecule antagonists of vitamin D receptor signaling (AID 588541; calls by dose curve;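 also: receptor activated by calcitriol during compound treatment; % is scaled to controls: 0 for no effect and ±100 for the full control effect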). As to conditions: HEK293T VDR-UAS-bla, beta-lactamase ratio, antagonist mode; series mostly up to 76.7 µM. The gist of the method:
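Antagonist-mode beta-lactamase reporter assay: HEK293T VDR-UAS-bla cells were exposed to titrated compound alongside 1-alpha,25-dihydroxyvitamin D3 at 3 nM final for 16 h. Values were normalized to the 50 nM agonist control and DMSO basal, with IC50 and efficacy from Hill equation fits.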

Assay [20] has the same target. The experiment in a line: qHTS assay for small molecule agonists of vitamin D receptor signaling (AID 588543; calls by dose curve;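 also: 0% = DMSO basal and 100% = reference agonist control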). The following applies: HEK293T VDR-UAS-bla, beta-lactamase ratio, 16 h; series mostly up to 76.8 µM. Put shortly:
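β-lactamase reporter, VDR-UAS-bla HEK293T, agonist mode. Cells plated 5 h at 37 °C, compound titration 16 h at 37 °C, CCF4 dye 2 h RT, ratio 460/530 nm. Hill fit → EC50, efficacy vs 50 nM 1α,25-(OH)2D3.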

Chain of Cytochrome P450 3A4 (Homo sapiens) (P08684 whole entry, looked up): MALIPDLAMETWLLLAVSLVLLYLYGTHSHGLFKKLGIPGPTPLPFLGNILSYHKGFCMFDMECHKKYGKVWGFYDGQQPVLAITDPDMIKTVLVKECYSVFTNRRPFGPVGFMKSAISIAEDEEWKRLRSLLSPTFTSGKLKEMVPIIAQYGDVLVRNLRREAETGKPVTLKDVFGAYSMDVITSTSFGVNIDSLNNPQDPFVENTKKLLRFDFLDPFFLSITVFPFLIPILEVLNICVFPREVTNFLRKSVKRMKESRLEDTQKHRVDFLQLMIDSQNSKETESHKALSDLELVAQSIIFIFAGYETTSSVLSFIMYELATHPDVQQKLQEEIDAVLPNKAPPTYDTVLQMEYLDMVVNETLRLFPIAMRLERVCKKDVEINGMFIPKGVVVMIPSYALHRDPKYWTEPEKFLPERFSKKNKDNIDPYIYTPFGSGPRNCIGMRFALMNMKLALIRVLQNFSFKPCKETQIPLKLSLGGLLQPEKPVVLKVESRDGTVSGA
Chain of Vitamin D3 receptor (Homo sapiens) (P11473 whole entry, looked up): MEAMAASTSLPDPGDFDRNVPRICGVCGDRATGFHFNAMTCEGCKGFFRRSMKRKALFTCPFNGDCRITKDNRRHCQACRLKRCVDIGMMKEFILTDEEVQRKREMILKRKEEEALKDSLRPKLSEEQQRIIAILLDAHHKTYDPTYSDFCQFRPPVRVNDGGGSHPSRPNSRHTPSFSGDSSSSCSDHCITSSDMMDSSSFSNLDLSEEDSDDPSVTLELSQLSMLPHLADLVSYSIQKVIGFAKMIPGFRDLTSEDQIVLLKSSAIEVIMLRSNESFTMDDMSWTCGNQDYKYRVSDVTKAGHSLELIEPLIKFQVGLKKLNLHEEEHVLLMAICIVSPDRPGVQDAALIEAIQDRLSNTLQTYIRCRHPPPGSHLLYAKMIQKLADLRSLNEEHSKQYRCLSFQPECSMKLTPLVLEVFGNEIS
Chain of Voltage-gated inwardly rectifying potassium channel KCNH2 (Homo sapiens) (Q12809 whole entry, looked up): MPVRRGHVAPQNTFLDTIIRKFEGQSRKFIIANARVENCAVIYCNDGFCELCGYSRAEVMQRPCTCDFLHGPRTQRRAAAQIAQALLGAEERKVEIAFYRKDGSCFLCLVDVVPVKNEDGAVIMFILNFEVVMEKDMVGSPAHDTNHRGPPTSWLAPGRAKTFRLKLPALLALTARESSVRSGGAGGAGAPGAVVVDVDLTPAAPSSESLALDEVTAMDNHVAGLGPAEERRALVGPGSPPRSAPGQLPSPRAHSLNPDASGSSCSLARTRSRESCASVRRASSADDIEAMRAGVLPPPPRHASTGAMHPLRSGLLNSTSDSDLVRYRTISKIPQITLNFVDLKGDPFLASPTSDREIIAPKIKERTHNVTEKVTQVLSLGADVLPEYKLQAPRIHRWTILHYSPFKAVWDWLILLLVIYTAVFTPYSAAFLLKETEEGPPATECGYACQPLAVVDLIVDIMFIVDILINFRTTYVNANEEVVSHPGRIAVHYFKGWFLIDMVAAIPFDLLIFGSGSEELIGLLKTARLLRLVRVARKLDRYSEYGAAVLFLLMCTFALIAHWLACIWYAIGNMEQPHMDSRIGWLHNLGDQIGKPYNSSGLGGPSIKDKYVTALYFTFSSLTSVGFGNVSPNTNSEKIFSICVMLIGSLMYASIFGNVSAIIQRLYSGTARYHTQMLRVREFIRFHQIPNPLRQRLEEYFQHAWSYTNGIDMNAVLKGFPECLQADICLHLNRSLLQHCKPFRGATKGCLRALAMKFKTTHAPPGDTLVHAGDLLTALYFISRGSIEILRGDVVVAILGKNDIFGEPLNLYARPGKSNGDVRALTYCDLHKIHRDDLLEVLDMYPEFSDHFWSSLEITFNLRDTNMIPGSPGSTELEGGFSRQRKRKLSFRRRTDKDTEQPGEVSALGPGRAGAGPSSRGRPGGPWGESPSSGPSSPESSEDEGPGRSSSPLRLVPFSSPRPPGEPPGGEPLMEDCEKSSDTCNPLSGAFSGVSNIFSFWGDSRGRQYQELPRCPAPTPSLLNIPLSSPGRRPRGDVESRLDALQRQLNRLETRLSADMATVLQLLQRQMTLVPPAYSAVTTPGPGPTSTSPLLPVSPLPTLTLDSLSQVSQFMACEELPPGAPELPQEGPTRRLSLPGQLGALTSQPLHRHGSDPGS
Chain of Thyroid hormone receptor beta (Homo sapiens) (P10828 whole entry, looked up): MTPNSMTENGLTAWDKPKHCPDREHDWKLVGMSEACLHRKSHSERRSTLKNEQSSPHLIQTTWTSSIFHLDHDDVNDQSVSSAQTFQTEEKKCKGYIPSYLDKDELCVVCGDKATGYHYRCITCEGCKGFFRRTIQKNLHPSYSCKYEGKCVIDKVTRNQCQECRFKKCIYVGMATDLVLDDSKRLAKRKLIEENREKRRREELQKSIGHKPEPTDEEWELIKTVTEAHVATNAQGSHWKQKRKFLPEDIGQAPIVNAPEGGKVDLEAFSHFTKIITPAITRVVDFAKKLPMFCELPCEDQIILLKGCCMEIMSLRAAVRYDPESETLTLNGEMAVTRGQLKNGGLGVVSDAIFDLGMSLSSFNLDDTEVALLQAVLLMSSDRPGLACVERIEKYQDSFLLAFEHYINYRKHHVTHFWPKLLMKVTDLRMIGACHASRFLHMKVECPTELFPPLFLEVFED
Chain of Tumor necrosis factor (Homo sapiens) (P01375 whole entry, looked up): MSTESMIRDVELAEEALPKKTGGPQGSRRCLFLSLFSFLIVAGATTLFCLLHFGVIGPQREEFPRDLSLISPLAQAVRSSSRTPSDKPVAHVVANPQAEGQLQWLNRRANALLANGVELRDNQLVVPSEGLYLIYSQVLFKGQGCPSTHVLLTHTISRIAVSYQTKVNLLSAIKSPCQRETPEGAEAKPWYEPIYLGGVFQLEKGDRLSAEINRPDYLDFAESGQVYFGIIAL
Chain of Glucocorticoid receptor (Homo sapiens) (P04150 whole entry, looked up): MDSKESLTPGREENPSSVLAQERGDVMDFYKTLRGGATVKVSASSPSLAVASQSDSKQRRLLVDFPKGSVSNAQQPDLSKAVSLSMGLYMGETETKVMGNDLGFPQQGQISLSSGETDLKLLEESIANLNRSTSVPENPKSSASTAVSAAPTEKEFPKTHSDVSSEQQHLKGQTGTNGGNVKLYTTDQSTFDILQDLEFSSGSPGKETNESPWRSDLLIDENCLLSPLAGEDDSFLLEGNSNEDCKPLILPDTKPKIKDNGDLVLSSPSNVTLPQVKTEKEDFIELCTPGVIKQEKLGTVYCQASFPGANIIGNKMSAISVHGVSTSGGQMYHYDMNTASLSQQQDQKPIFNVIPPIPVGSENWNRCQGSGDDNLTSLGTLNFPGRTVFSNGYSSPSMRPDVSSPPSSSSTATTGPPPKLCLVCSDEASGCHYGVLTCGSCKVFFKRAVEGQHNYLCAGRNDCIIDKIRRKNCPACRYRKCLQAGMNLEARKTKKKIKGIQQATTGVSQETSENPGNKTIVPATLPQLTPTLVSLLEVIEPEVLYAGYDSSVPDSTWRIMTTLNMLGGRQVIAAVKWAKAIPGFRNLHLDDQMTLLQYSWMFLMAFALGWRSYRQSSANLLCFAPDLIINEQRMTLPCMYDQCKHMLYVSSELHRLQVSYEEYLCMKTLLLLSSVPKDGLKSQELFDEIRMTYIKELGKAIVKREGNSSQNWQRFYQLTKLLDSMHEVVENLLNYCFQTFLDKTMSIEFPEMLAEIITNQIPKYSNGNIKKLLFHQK
Chain of Nuclear receptor ROR-gamma (Homo sapiens) (P51449 whole entry, looked up): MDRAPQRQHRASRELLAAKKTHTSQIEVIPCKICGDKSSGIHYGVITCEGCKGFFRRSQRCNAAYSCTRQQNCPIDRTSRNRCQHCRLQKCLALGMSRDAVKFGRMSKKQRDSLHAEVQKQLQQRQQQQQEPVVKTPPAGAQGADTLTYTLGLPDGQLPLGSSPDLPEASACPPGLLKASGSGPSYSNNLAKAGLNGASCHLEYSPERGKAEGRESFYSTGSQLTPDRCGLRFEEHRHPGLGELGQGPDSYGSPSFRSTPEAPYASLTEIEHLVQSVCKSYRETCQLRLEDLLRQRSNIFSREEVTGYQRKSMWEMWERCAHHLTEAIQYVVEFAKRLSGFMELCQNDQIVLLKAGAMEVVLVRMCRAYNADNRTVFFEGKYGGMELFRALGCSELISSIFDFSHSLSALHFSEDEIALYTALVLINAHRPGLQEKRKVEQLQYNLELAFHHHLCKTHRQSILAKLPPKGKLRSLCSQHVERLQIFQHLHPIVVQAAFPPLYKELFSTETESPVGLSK

With `CC(C)COC(=O)COc1cc(Cl)c(Cl)cc1Cl`, the Potency is above 92 µM in [1], above 92 µM in [2] and 42.2 µM (active) in assay [10]. For the same compound, in assay [3], the activity change, negative = cytotoxicity is -0.53%. Also, the Potency entry in assay [4], in assay [5], in assay [7], in assay [9], in assay [13] and in assay [14] was “inactive” in each case. The call in [6] and in [15] was inactive. The values for the activation in assay [8], in assay [11] and in assay [12] were -3.56%, -1.51% and -1.07%, respectively.
For `CCCC(=O)OC(=O)CCC`, the Potency in [1] and in assay [2] was above 92 µM in each case. For the same compound, the Potency result in [4], in assay [7], in assay [9], in [16], in [10] and in [17] was “inactive” in each case. Also, the Potency result in [18], in assay [13] and in [14] was “inactive” throughout. Besides, the result in assay [6] and in assay [15] was inactive. Also, the activation in [11] is 0.746% and 0.239%; in assay [12] it was 0.205% and -0.934%.
As for `O=C(OCc1ccccc1)c1ccccc1O`, the Potency in assay [1] was above 92 µM; in assay [2], above 92 µM; in assay [16], 39.8 µM (active). Also, the activity change, negative = cytotoxicity in assay [3] was -9.56%. The Potency result in [4], in assay [5], in assay [7], in [19], in assay [20] and in assay [9] was “inactive” each time. Besides, the Potency result in assay [17], in assay [18], in assay [13] and in assay [14] was “inactive” throughout. The compound was called inactive in assay [6] and in [15]. The activation was -2.46% and -9.77% in assay [8]; 1.07% and -2.52% in [11]; -0.301% and -2.68% in assay [12].
On to `O=[N+]([O-])c1cccc(I)c1`, for which the Potency in assay [1] and in assay [2] was above 92 µM throughout. Besides, the activity change, negative = cytotoxicity in assay [3] is -7.89%. Besides, the Potency result in assay [4], in assay [5], in [7], in [19], in [20] and in assay [9] was “inactive” in each case. In addition, the Potency result in [16], in assay [10], in assay [17], in assay [18], in assay [13] and in [14] was “inactive” in each case. Further, the compound was called inactive in assay [6] and in assay [15]. The results for the activation in assay [8], in assay [11] and in [12] were -12.6%, -3.48% and -0.0255%, respectively.
Take `O=c1[nH]ncc2ccccc12`: the Potency in assay [1] and in assay [2] was above 92 µM in each case. Besides, in assay [3], the activity change, negative = cytotoxicity is -142% (active). Besides, the viability change, negative = cytotoxic in assay [4] is -82.8% (active). For the same compound, the Potency result in assay [5], in assay [7], in assay [19], in assay [20], in [9] and in [16] was “inactive” throughout. Also, the Potency entry in assay [10], in assay [17], in assay [18], in assay [13] and in [14] was “inactive” throughout. The result in assay [6] and in [15] was inactive. Besides, the activation was -0.672% in assay [8], -2.08% in assay [11] and 0.114% in assay [12].
Take `COc1ccc([N+](=O)[O-])cc1N`: the Potency is above 92 µM in assay [1], above 92 µM in assay [2] and 30.6 µM (active) in [10]. Further, the activity change, negative = cytotoxicity in assay [3] is -29.6%. Besides, the Potency entry in [4], in assay [5], in assay [7], in [19], in [20] and in assay [9] was “inactive” each time. The Potency entry in [16], in assay [17], in assay [13] and in [14] was “inactive” each time. Moreover, the call in assay [6] and in assay [15] was inactive. In addition, the activation in assay [8] is 2.11% and 1.38%; in assay [11], -2.91% and -2.52%; in assay [12], 2.19% and -0.307%.
